A selection: hits, their analogues and other compounds. The true share with any hit is near 2.8%.
Calpain2 inh – inhibitors of pig calpain II | inhibition, % at 16 µM | 0.37% of 220,000 active | purified calpain II, fluorogenic peptide substrate, 30 min;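 active means inhibition above about 50%, limit read from the data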
Mcl1-Noxa inh – disrupts binding of human Mcl-1 to Noxa peptide | Q07820 | AID 1022 | inhibition, % at 21.7 µM | TR-FRET Mcl-1/Noxa peptide binding, 2 h | 1.5% of 220,000 active;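 active means compounds that cut the protein-peptide binding signal by more than 50% relative to plate controls in a single-dose test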;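 further: His-tagged Mcl-1 with rhodamine Noxa BH3 peptide and terbium anti-His antibody; 0% = Mcl-1 plus Noxa peptide wells and 100% = peptide-only wells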
Target sequence (Q07820 whole entry, looked up): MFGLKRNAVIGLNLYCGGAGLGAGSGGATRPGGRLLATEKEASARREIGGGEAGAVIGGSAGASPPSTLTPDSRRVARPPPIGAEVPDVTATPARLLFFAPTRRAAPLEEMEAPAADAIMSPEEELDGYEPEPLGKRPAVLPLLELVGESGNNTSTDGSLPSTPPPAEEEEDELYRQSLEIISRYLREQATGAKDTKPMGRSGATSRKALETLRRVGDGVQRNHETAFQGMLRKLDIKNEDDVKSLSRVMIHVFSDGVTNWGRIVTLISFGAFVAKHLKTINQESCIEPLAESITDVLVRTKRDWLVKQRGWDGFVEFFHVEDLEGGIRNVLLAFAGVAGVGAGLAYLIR
Mcl1 Bid PPI – disrupts binding of human Mcl-1 to Bid peptide | Q07820 | 0.97% of 220,000 active | TR-FRET Mcl-1/Bid-Dy647 peptide binding, 1536-well | inhibition, % at 21.7 µM;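 active means compounds that cut the binding signal by more than half at the single screening dose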;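 further: His-tagged Mcl-1 with europium anti-His antibody binding Bid BH3 peptide; 0% = Mcl-1 plus peptide wells and 100% = peptide-only wells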
Mcl-1 Bim block – inhibitors of Bim-Mcl-1 interaction, human | Bead-based flow cytometry, Bim peptide-Mcl-1 binding | inhibition, % at 10 µM | 0.1% of 190,000 active | AID 1009; in the data active means inhibition above about 40%;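 further: 0% = no compound tracer wells and 100% = peptide blocker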
TNF necrop inh – TNF-alpha cell death inhibition in Jurkat FADD-/- cells; Jurkat FADD-/- TNF necroptosis rescue, ATP luminescence, 24 h; 0 = TNF only, 100 = no-TNF cells; AID 463075; activation (protection from cell death), % at 10 µM; 0.068% of 220,000 active;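 active means activation, meaning protection from cell death, of at least 50% relative to plate controls; inactive means activation below 50%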;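 further: necroptosis triggered by 40 ng/mL TNF-alpha added together with compound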
L929 necroptosis – blocks zVAD induced death of L929 cells | viability rescue, % at 10 µM | AID 1377 | 0.38% of 220,000 active | L929 zVAD necroptosis rescue, ATP luminescence, 24 h; with zVAD 60 µM;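 active means activation, scaled between plate controls, above about 75%, limit read from the data; inactive means activation under that limit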;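 further: 0% = zVAD with DMSO and 100% = DMSO alone without zVAD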
Numbers without * were called inactive; i = inactive; . = not tested or not shown.

SMILES | Calpain2 inh | Mcl1-Noxa inh | Mcl1 Bid PPI | Mcl-1 Bim block | TNF necrop inh | L929 necroptosis
O=C(O)c1cc(-c2ccc(/C=C3\NC(=O)N(c4ccccc4)C3=O)o2)ccc1Cl | -11 | 73* | -14 | . | 1 | 2
COc1cccc(CN(C)CC(=O)Nc2cccc(C(F)(F)F)c2)c1OC | 63* | -1 | -20 | 7 | 1 | 1
COC(=O)c1cc(=O)n(Cc2ccc(OC)c(OC)c2)c(=Nc2ccc(F)cc2)s1 | -32 | 2 | -9 | -1 | -7 | -1
COC/C=C/C1=CC2=CC(=O)C(C)(OC(=O)c3cnc4ccccc4n3)C(=O)C2=CN1Cc1ccccc1 (centres undefined) | -41 | 34 | -44 | . | -8 | 6
COc1ccc(/C(C)=N/NC(=O)CNC(=O)/C=C\c2ccco2)cc1 | -157 | -2 | -36 | -2 | -6 | 5
CN1C(=O)c2ccc(NC(=O)CCS(=O)(=O)c3ccccc3)cc2C1=O | -209 | 5 | 3 | 2 | 0 | 0
Nc1c(C(=O)Nc2ccccc2)c2nc3ccccc3nc2n1-c1ccc(O)cc1 | -10 | 38 | 7 | . | -7 | 1
O=c1c(Cl)c(N/N=C/c2ccc(Cl)cc2)cnn1-c1ccccc1 | -47 | 74* | 18 | -1 | 2 | 1
C=C(C)C(=O)Nc1cccc(C2=NOC3(C2)C[C@H](C(N)=O)N(C(=O)c2ccccc2C(=O)c2ccccc2)C3)c1 (some centres undefined) | -26 | 71* | -102 | . | -1 | 0
CCOc1ccc(Br)cc1S(=O)(=O)NC(=O)c1ccccc1 | 13 | 9 | 15 | 4 | 0 | 1
COc1ccc2c(c1)CCc1c(C(=O)Nc3cc(C)n(Cc4ccc(Cl)cc4)n3)noc1-2 | -43 | 9 | -8 | 0 | 1 | 4
O=c1c2c([N+](=O)[O-])cc([N+](=O)[O-])cc2sn1-c1ccc(Br)cc1 | -7 | 91* | 31 | -16 | -3 | 0
O=C(Nc1ccc2oc(-c3cccnc3)nc2c1)c1ccc(Br)o1 | -73 | 23 | 52* | 0 | -2 | 0
NC1=NC(=O)/C(=C/c2c(OS(=O)(=O)c3ccc(Cl)cc3)ccc3ccccc23)S1 | -25 | 36 | -28 | 1 | 2 | 0
O=C(Cn1[nH]c(=O)c2ccccc2c1=O)OCC(=O)N1CCc2ccccc2C1 | 12 | 3 | 83* | 0 | -2 | 0
CN(C)c1ccc(/C=N/NC(=O)c2nnn(-c3nonc3N)c2COc2ccc(F)cc2)cc1 | -7 | 59* | -40 | . | 2 | 1
CCn1nc(C(=O)OC(C(=O)c2c[nH]c3ccccc23)c2ccccc2)c2ccccc2c1=O (centres undefined) | -186 | -37 | -40 | 1 | -1 | -1
CCOC(=O)C1=C(CNCCOc2ccc(OC)cc2)NC(=O)NC1c1ccc2c(c1)OCO2 (centres undefined) | 14 | 11 | -7 | 1 | 1 | 0
COc1cc(NS(=O)(=O)c2ccc(Br)cc2)c(OC)cc1NC(=O)c1ccco1 | 11 | 16 | -3 | . | -3 | 0
O=C(Nc1cccc(-c2csc(Nc3cccc(C(F)(F)F)c3)n2)c1)c1ccccc1 | -24 | -10 | -85 | . | 5 | 7
COc1ccc(NC(=O)CN2CCN(c3ccccc3F)CC2)cc1 | -2 | 11 | -14 | -7 | 1 | 1
O=C(NCc1ccc(F)cc1)C(=O)NCC1OCCN1S(=O)(=O)c1cccs1 (centres undefined) | -18 | 2 | -2 | 0 | 9 | 6
C=CCn1c(CNc2ccc(C)cc2)nnc1SCC(=O)N/N=C/c1ccc(O)cc1 | -1 | -16 | -21 | -6 | 0 | 0
Cc1cc(C)cc(Oc2nc(-c3ccccc3)cc(C)c2S(C)(=O)=O)c1 | 50* | -3 | -19 | -1 | 5 | 1
C=CCOc1c(CNc2nccs2)cccc1OCC | -4 | 9 | -20 | -1 | -2 | -1
SMILES | Calpain2 inh | Mcl1-Noxa inh | Mcl1 Bid PPI | Mcl-1 Bim block | TNF necrop inh | L929 necroptosis
Nc1nc(SCc2ccc([N+](=O)[O-])cc2)nc2nc3c(cc12)CCCC3 | 24 | 5 | 79* | 2 | -1 | 0
NCC(c1ccccc1)c1c[nH]c2ccccc12 (centres undefined) | 3 | 7 | -34 | 47* | 2 | -1
NS(=O)(=O)c1ccc(-c2ccc(/C=N/Nc3ccc(C(=O)O)cc3)o2)cc1 | -23 | 59* | -83 | . | 0 | 1
O=C(c1cnccn1)N(Cc1cccs1)C1(C(=O)NC2CCCC2)CCCCC1 | 27 | 13 | 10 | -24 | 0 | .
CCOc1ccc(CC(=O)NNC(=S)NC)cc1Br | -10 | 9 | -42 | . | 1 | 0
O=C(CNC(=O)c1ccccc1F)OC(C(=O)Nc1cc(C(F)(F)F)ccc1Cl)c1ccccc1 (centres undefined) | 61* | -2 | -2 | 0 | 1 | 0
COCCNC(=S)NNC(=O)c1ccc(-n2cnnn2)cc1 | -9 | -1 | -44 | -2 | 0 | 0
O=C(Nc1cccc(-c2cn3ccccc3n2)c1)c1cc2ccccc2oc1=O | 2 | 59* | 60* | 2 | -17 | 1
CNCCCOc1ccc(C)cc1Br | -32 | 25 | 61* | 0 | 1 | 0
CCN(CC)c1nc2c3c(nc4c(c3c1C#N)CC(=O)N4c1ccc(Cl)cc1)NC(C)=N2 | -189 | 82* | 27 | 2 | -1 | 0
O=C(c1ccc(CNS(=O)(=O)c2ccc(Br)cc2)cc1)N1CCCC1 | 22 | 4 | -33 | 42* | 1 | -1
Cc1nc(Nc2ccccc2)sc1C(=O)c1ccccc1 | 51* | -6 | -2 | . | 4 | 20
C#CCOCCOCCOCCNc1nc(N2CCN(C(=O)[C@H](CCCCN)n3cc([C@@H](N)CO)nn3)CC2)nc(N2CCN(C(=O)[C@H](Cc3cc4ccccc4[nH]3)n3cc([C@@H](N)CC(C)C)nn3)CC2)n1 | -52 | 36 | 54* | 1 | 2 | 0
CC(C)Cn1cc(Cl)c(=O)n(CC(C)C)c1=O | 24 | 3 | -4 | 2 | -2 | -1
Cc1cc(C)cc(OCC(=O)NNC(=O)CCC(=O)NCc2ccccc2)c1 | 1 | 11 | 7 | . | -1 | 0
O=c1c2ccccc2nc2n1CCC2 | -10 | 41 | 96* | -3 | 0 | 1
COc1ccc(C2CCCN2C(=O)Nc2ccccc2)cc1OC (centres undefined) | -19 | 2 | -3 | 1 | 0 | 0
CC1CN(S(=O)(=O)c2ccc(C(=O)Nc3ccc(S(=O)(=O)Nc4nccs4)cc3)cc2)CC(C)O1 (centres undefined) | -44 | 6 | -18 | -4 | 2 | 1
Cc1ccc(C(=O)Nc2ccccc2C(=O)N2CCOCC2)cc1[N+](=O)[O-] | 18 | 30 | -8 | -4 | 1 | 1
Cc1cc([N+](=O)[O-])c(C)cc1-c1ccc(/C=N/NC(=O)Cn2nnnc2N)o1 | -19 | 55* | 53* | 1 | -1 | 6
O=S(=O)(c1ccccc1)N1CCN(Cc2ccccc2C(F)(F)F)CC1 | -34 | 17 | 83* | 0 | -1 | -1
CCC(=O)NC(c1ccc(OC)cc1)c1c(O)ccc2ccccc12 (centres undefined) | -83 | 5 | -8 | 0 | -7 | 1
Cc1cccc(/C=N\NC(=O)c2sccc2-n2cccc2)c1 | -5 | 5 | -39 | -1 | -1 | 1
Cc1ccc(S(=O)(=O)N2C(=O)/C(=C3\SC(=S)NC3=O)c3ccccc32)cc1 | 15 | 70* | -66 | . | -2 | 1
